Bioassay records deposited in PubChem by National Center for Advancing Translational Sciences (NCATS).
KB-3-1 cytotox: kills parental KB-3-1 adenocarcinoma cells. KB-3-1 viability, CellTiter-Glo ATP luminescence, 72 h. Potency, µM (series often up to 46.1 µM), hits mostly cytotoxic. 400,000 tested, 1.4% active. AID 1347075; also: nearly all actives have a fitted effect of over 60% in size
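Cytotoxicity measured as CellTiter-Glo luminescence after 72 h at 37 C. Compound titrations were pinned onto drug-naive KB-3-1 parental adenocarcinoma cells grown in DMEM with 10% FBS, and normalized data fitted to concentration-response curves.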
HT1080 IDH1KD tx: kills HT-1080 cells with IDH1 knockdown. HT-1080 IDH1 knockdown viability, ATP luminescence, 48 h. 360,000 tested, 2% active. AID 686971. Potency, µM (titrated, usually from 46.1 µM), hits mostly cytotoxic
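Assay cells: HT-1080 with IDH1 knockdown, 750 per well, RPMI/5% FBS. Exposure: 48 h at 37 °C following 2 h pre-incubation. Read: CellTiter-Glo luminescence; fitted concentration-response, curve class assigned.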
SW480 rerep: DNA re-replication induction in SW480 cells; SW480 DNA re-replication, Hoechst DNA content imaging, 48 h; Potency, µM (doses to about 46.1 µM), actives largely listed as activators; 340,000 tested, 1.8% active; AID 624297; also: nearly all actives have a fitted effect of over 55% in size
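250 cells/well; 23 nL cpd via pin tool; 48 hr, 37 C, 5% CO2; Hoechst 40 min; imager read of total nuclear intensity, ex 405/em 500-530 nm.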
HT1080-NT tox: kills 2HG-producing HT-1080-NT fibrosarcoma cells; AID 686970; Potency, µM (titrated, usually from 46.1 µM), most hits filed as cytotoxic; 360,000 tested, 1.6% active; HT-1080-NT fibrosarcoma viability, CellTiter-Glo ATP luminescence, 48 h;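 also: NT is the 2HG producing partner of a matched IDH1 knockdown line; nearly all actives have a fitted effect of over 55% in size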
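Fibrosarcoma NT cells, 750 per well in 5% FBS RPMI, were exposed to compound for 48 hours. Viability: CellTiter-Glo luminescence.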
MCF10A rereplic: inducers of DNA re-replication in MCF 10A breast cells; 350,000 tested, 2.9% active; Potency, µM (doses to about 46.1 µM), usual class: activators; MCF 10A DNA re-replication, Hoechst nuclear intensity, 48 h; AID 624296; also: nearly all actives have a fitted effect of over 50% in size
KB-V1 cytotox: kills drug-selected multidrug resistant KB-V1 cells. KB-V1 MDR cells viability, CellTiter-Glo, 72 h. 400,000 tested, 3.4% active. Potency, µM (series often up to 46.1 µM), hits mostly cytotoxic; also: nearly all actives have a fitted effect of over 60% in size
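KB-V1 cells (P-gp-expressing MDR subline of KB-3-1) in phenol-red-free DMEM with 10% FBS were exposed to library compounds over a concentration series for 72 h at 37 degrees C. Viability read by CellTiter-Glo luminescence; concentration-effect curves fitted after normalization.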
A number is an active result; n = inactive; u = inconclusive; x = no result given; [ ] = remark or other dose. Sampled rows, rich in hits. Any-hit rate of the full collection: about 7.9%. Calls follow the shape of the dose curve; as a rule, active = well fitted curve in the direction sought with a large enough effect; inconclusive = small, poorly fitted or top-dose-only effect, or another doubt; inactive = no such curve, though single readings can be large; an effect the other way counts as inactive or inconclusive.

SMILES	KB-3-1 cytotox	HT1080 IDH1KD tx	SW480 rerep	HT1080-NT tox	MCF10A rereplic	KB-V1 cytotox
COc1ccc(CN(Cc2ccccc2)C(=O)C2CC2)cc1COc1ccc(NC(C)=O)cc1	x	n	x	n	x	x
O=C(NCc1nnc(SCc2ccccc2)n1-c1ccccc1)C12CC3CC(CC(C3)C1)C2	n	u	n	u	n	u
Cc1oc(-c2ccccc2F)nc1CN1CCC(C(=O)NC2CCCCCCC2)CC1	n	n	n	n	n	11.6µM
CCCn1c(SC(C(=O)Nc2cccc(OC)c2)c2ccccc2)nc2ccccc2c1=O (stereo not given)	n	n	u	n	n	n
COc1ccc(Nc2nc(N3CCCCC3)c3ccccc3n2)cc1	u	u	n	n	n	21µM
CN(CC(=O)NCCc1ccc(S(N)(=O)=O)cc1)Cc1ccc(Cl)cc1Cl	u	n	n	n	n	16µM
COc1ccc(S(=O)(=O)N2CCOCC2)cc1NC(=O)CN1CCC(Cc2ccccc2)CC1	n	n	u	n	u	11.6µM
COc1ccc(NC(=O)N2c3ccc(OC)cc3C(C)=CC2(C)C)cc1	n	n	n	n	21µM	u
Cc1ccc(NC(=O)C2(c3cccs3)CCOCC2)cc1Cl	n	x	x	x	x	n
O=C(CN1CCC(C(=O)c2ccc(F)cc2)CC1)Nc1ccc(F)cc1	n	n	n	n	n	u
O=C1CC(c2ccccc2C(F)(F)F)c2c(c3ccccc3[nH]c2=O)O1 (stereo not given)	n	x	x	x	x	u
O[C@H]1C[C@H](c2ccccc2)N(Cc2cccs2)C[C@@H]1n1cc(-c2ccc(F)cc2)nn1	u	18µM	x	23µM	x	u
CCCN1CCC(=O)N(CCC#N)CC1	n	x	x	x	x	n
COc1ccc2[nH]c(C(=O)N/N=C/c3ccc(O)cc3O)cc2c1	n	2.31µM	n	u	u	n
c1ccc2c(c1)OCCOCCOCCOCCOCCOc1ccccc1OCCOCCOCCO2	5.2µM	u	u	u	u	5.2µM
COC(=O)Cc1c(C)c2cc3c(c(C)c2oc1=O)OCN(CCc1ccc(F)cc1)C3	n	x	x	x	x	n
CC(=O)Nc1c(C(=O)Nc2cccc(C)c2)nnn1-c1ccc(C)cc1	n	x	x	x	x	n
Cc1ccccc1N1CCN(C(=S)c2ccc([N+](=O)[O-])cc2)CC1	n	n	n	n	n	16µM
CCOC(=O)C1(CCOc2ccccc2)CCN(Cc2cccc3c2OCO3)CC1	u	u	u	20.6µM	u	u
Cc1cc(=O)[nH]c(N=N/C(=N/Nc2ccc(O)cc2)c2ccccc2)n1	u	u	n[9.22 µM]	n	u	n
O=C(NCc1cccc(Br)c1)C1CCCCN1S(=O)(=O)c1ccc(F)cc1 (stereo not given)	n	x	x	x	x	n
Cc1cc(NS(=O)(=O)c2ccc(NC(=O)COc3ccccc3Br)cc2)no1	n	x	x	x	x	n
Cc1cc(C(=O)CSc2nc3ccccc3[nH]2)c(C)n1Cc1ccco1	u	u	n	u	n	2.1µM
CC(C)(C)OC(=O)N1CCC(c2c(C(=O)NCc3ccccc3)cnn2-c2ccc(F)cc2)CC1	n	x	x	x	x	n
O=C(Nc1ccccc1Br)C1CCC(=O)N1Cc1ccccc1Cl (stereo not given)	n	n	n	n	n	21µM
SMILES	KB-3-1 cytotox	HT1080 IDH1KD tx	SW480 rerep	HT1080-NT tox	MCF10A rereplic	KB-V1 cytotox
Cc1ccc(C2CC(c3cccs3)=NN2C(=O)CCl)cc1 (stereo not given)	u	4.1µM	u	4.6µM	u	u
COc1ccccc1NC(=O)CCCCCN1C(=O)c2cccc3cccc(c23)C1=O	n	n	n	n	n	u
CCc1nnc(NC(=O)c2ccc(C)o2)s1	n	n	n	n	n	n
Cc1ccc(NC(=S)NC(=O)c2ccc(-c3ccc(Cl)cc3)o2)c(O)c1	u	u	n	u	u	u
CCCc1c(-c2cccc(Br)c2)ncn1Cc1cccc(-c2ccccc2)c1	u	u	x	u	x	16µM
CCN(CC)S(=O)(=O)c1ccc(C(=O)NC2CC(=O)N(c3ccc(OC)c(OC)c3)C2)cc1 (stereo not given)	n	x	x	x	x	u
C=C(C)COc1ccc2c(CC)cc(=O)oc2c1C	u	n	n	n	n	21µM
CCN1CCN(C(c2ccccc2Cl)c2c(O)cc(C)n(CCOC)c2=O)CC1 (stereo not given)	n	x	x	x	x	n
CCc1cc(=O)oc2c(C)c(OCC(=O)N3CCC(C(=O)O)CC3)ccc12	n	n	n	n	n	u
CCn1ncc(C2=NOC(C(=O)NCc3ccccc3)C2)c1C (stereo not given)	1.6µM	1.8µM	3.7µM	2.8µM	4.6µM	u
CCOc1ccc(-n2c(=O)c3c(C)c(C)sc3n(CC(=O)NCCc3ccccc3)c2=O)cc1	n	x	x	x	x	n
CCn1c(/C=C/N(C)c2ccccc2)[n+](CC)c2ccc(Cl)cc21	5.2µM	n	n	7.1µM	n	n
O=C(O)c1ccc(N=Nc2c(O)ccc3ncccc23)cc1	u	23µM	15µM	u	n	u
C=CCn1c(SCc2nc3ccccc3[nH]2)nnc1-c1cccc(OC)c1	n	n	n	n	n	3.7µM
N#C/C(=C\c1ccccn1)c1ccccn1	u	n	15µM	n	21µM	n
CCC1Oc2ccccc2N(CC(=O)N2CC(C)CC(C)C2)C1=O (stereo not given)	n	n	x	n	x	u
c1ccc2nc3c(cc2c1)CCCC3	n	x	x	x	x	u
CCn1c(N)nc2c1c(=O)n(C)c(=O)n2C	n	n	n	n	n	n
COCCNC(=O)Nc1ccc2nc(-c3cccs3)c(-c3cccs3)nc2c1	n	n	u	n	23µM	n
Cc1cccc(C)c1OCc1cc(C(=O)N2CC3C[C@@H]4CC2C[C@H](C3)C4)no1	n	n	n	n	18µM	u
CC1(C(=O)NS(=O)(=O)c2ccc(Cl)s2)CCN1C(=O)c1ccccc1CCc1ccccc1 (stereo not given)	n	n	x	n	x	n
CCC(CO)Nc1ncnc2c1cnn2-c1ccc(Cl)cc1 (stereo not given)	n	n	n	n	n	n
O=C(/C=C/c1cccc([N+](=O)[O-])c1)Nc1cccc(NC(=O)c2ccco2)c1	u	n	n	n	16µM	u
